Only some compounds are listed: those with a hit (about 7.4% of all), similar ones and a draw of the others.
SMN2 splice enh: SMN2 splice variant enhancement; 210,000 compounds, 2.8% hits; HEK293 SMN2-luciferase splicing reporter, luminescence, 30-36 h; Potency, µM (top dose mostly 46.1 µM), most hits filed as activators; further: nearly all actives have a fitted effect of over 55% in size
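qHTS luciferase splicing reporter: luminescence rises when SMN2 exon 7 is included in transfected HEK293 cells. Compound exposure lasted 30-36 h at 37C, with 4.5 mM final sodium butyrate as control, followed by a ONE-Glo read.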
FLuc modulator: inhibits or activates purified firefly luciferase, miR-21 counter-screen; P08659; purified FLuc, Km substrates, luminescence inhibition; Potency, µM (titrated, usually from 57.5 µM), actives largely listed as inhibitors; 360,000 compounds, 6.9% hits; AID 588342; further: nearly all actives have a fitted effect of over 55% in size
Target sequence (P08659 whole entry, looked up): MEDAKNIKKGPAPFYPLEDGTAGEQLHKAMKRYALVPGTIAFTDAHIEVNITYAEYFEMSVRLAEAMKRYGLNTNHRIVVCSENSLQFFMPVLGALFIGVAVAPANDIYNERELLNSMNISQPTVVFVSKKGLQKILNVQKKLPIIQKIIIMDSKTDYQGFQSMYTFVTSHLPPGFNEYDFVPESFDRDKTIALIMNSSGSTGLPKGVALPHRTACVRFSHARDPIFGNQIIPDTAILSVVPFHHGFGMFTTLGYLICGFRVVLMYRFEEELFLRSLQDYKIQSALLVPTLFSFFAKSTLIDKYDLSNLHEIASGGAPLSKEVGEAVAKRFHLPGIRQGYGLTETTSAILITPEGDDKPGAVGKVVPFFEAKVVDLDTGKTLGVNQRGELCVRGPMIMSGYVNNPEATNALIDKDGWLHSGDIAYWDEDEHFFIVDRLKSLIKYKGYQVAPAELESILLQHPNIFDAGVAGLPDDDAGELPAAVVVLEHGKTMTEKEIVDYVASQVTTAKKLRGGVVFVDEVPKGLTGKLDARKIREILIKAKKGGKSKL
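Purified P. pyralis luciferase (10nM final) with 10uM D-luciferin and 10uM ATP (Km levels) in 50mM Tris acetate pH 7.5, 10mM Mg acetate, 0.01% Tween-20, 0.05% BSA; qHTS 6-point titration, ~60 µM downward; luminescence read.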
ELG1 genotoxic: induces genotoxicity in HEK293T cells with luciferase-tagged ELG1; HEK293T ELG1-luciferase reporter, luminescence, 16 h; Potency, µM (highest dose often 46 µM), usual class: activators; 330,000 compounds, 1.3% hits; AID 504466; further: nearly all actives have a fitted effect of over 60% in size
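After overnight (16 hr) compound treatment at 37 °C, ELG1-luciferase HEK293T cells were lysed with ONE-Glo; luminescence quantified 30 min later at room temperature.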
NPC1 prom act: activators of NPC1 promoter; Potency, µM (highest dose often 9.22 µM), usual class: activators; 320,000 compounds, 2.4% hits; AID 485313; Huh7 NPC1 promoter luciferase reporter, 24 h; further: nearly all actives have a fitted effect of over 60% in size
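NPC1 promoter–luciferase Huh7 cells; 24 h compound; luminescence.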
Rab9 prom act: activators of Rab9 promoter; Huh7 Rab9 promoter-luciferase reporter, luminescence, 24 h; Potency, µM (titrated, usually from 9.22 µM), usual class: activators; 320,000 compounds, 2.8% hits; further: nearly all actives have a fitted effect of over 60% in size
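Huh7 cells stably carrying Rab9 promoter–luciferase reporter, plated 1500 cells/well, compound added after 2 h and incubated 24 h at 37 °C; luciferase luminescence then read after 10 min with detection reagent.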
A number is an active result; – = inactive; ? = inconclusive; · = not tested or not shown; [ ] = remark or other dose. The call rests on the fitted dose curve; in most records, active means well fitted curve in the direction sought with a large enough effect; inconclusive means small, poorly fitted or top-dose-only effect, or another doubt; inactive means no such curve, though single readings can be large; an effect the other way counts as inactive or inconclusive.

SMILES | SMN2 splice enh | FLuc modulator | ELG1 genotoxic | NPC1 prom act | Rab9 prom act
COc1ccc2cc3cc(C(=O)NCc4ccc(C)cc4)oc3nc2c1 | – | – | · | · | ·
Nc1ncnc(Nc2ccccc2)n1 | · | – | – | – | –
Oc1ccc(COCc2ccccc2)c2cccnc12 | – | 19µM | 8.2µM | – | –
COC(=O)[C@H](Cc1ccccc1)NC(=O)c1cc(COc2c(F)cccc2F)on1 | · | 19µM | ? | ? | ?
COc1ccc(NC(=O)C2CCCN(S(=O)(=O)c3ccc4c(c3)CCCC(=O)N4)C2)cc1OC (stereo not drawn) | · | – | · | · | ·
C=CCN(Cc1nc(-c2ccccc2)no1)C(=O)c1ccc2c(c1)OCO2 | · | – | – | – | –
CCN(CC)C(=O)c1sc(NC(=O)c2ccc3c(c2)OCO3)c(C(N)=O)c1C | · | 19µM | – | ? | ?
Cc1ccc(Nc2c(-c3ccco3)nc3ccc(C)cn23)cc1 | – | – | · | · | ·
O=C(CN1N=C(c2ccc(Cl)cc2)CCC1=O)NCCN1CCc2ccccc2C1 | – | – | – | – | –
COC(=O)c1ccc(-c2ccc(F)cc2)nc1C | ? | 3.38µM | ? | 3.55µM | 3.55µM
COCCNC(=O)c1cccc(OC2CCN(Cc3ccc(OC(F)F)cc3)CC2)c1 | · | – | – | – | –
O=C(CN(C(=O)c1csnn1)c1ccc(Br)cc1)NC1CCCCC1 | · | – | – | – | –
CCCCNC(=O)c1cc2ccccc2s1 | – | 16.9µM | – | – | ?
Nc1nnnn1/N=C/c1ccc(O)cc1 | – | – | – | – | –
CCOc1ccc(NC(=O)c2ccc(NC(=O)Cc3n[nH]c(=O)c4ccccc34)cc2)cc1 | · | – | 9.2µM | – | –
c1cn2c(Nc3ccc4c(c3)OCCO4)c(-c3ccc(N4CCOCC4)cc3)nc2cn1 | · | 2.7µM | ? | – | –
O=C(Nc1cc(F)ccc1F)C1CCN(C(=O)c2cnn(-c3ccccc3)c2-n2cccc2)CC1 | – | – | · | · | ·
O=C(COc1ccccc1Cl)NCCCNC(=O)c1cccnc1 | · | – | – | – | –
CCOC(=O)N1CCN(C(=O)c2ccc3oc(CCCc4ccccc4)nc3c2)CC1 | · | 6µM | ? | 1.6µM | 1.6µM
Cc1ccccc1Nc1nc(N)nc(CSc2nnnn2C)n1 | 13µM | ? | ? | 3.5µM | 2.5µM
Cc1ccccc1NC(=O)CSc1nnc(NC(=O)c2ccco2)s1 | · | 26.9µM | – | – | –
Cc1cc(Cl)c2oc(C(=O)N(C)C3CCOC3)c(C)c2c1 (stereo not drawn) | · | 21.3µM | ? | ? | 3.98µM
Clc1ccc2[nH]c3c(NCC4CCCO4)ncnc3c2c1 (stereo not drawn) | · | ? | – | – | –
Cc1cccc(-n2ncc3c(NCCCn4ccnc4)ncnc32)c1 | 7.1µM | ? | ? | – | ?
CC1(C(=O)Nc2nc3ccccc3s2)CC1(Br)Br (stereo not drawn) | · | 21µM | ? | ? | ?
SMILES | SMN2 splice enh | FLuc modulator | ELG1 genotoxic | NPC1 prom act | Rab9 prom act
COc1ccc(-c2noc(CCC(=O)NCc3ccc(OC)cc3OC)n2)cc1 | – | – | · | · | ·
Cc1cc(C(=O)CSc2nn3c(=O)c(C(C)(C)C)nnc3s2)c(C)n1C | – | – | – | – | –
Cc1ccnc2ccc(-c3nc4ccccc4o3)cc12 | 18µM | 5.4µM | ? | ? | 3.5µM
Cc1ccc(C(C(=O)NCC2CCCO2)N(C(=O)c2snc(C(N)=O)c2N)c2ccc(F)cc2)o1 (stereo not drawn) | · | – | – | – | –
O=C(CSc1nccn1Cc1ccc(F)cc1)Nc1ccc2c(c1)OCO2 | · | – | · | · | ·
Cc1ccc(CO/N=C/c2c(O)cc(C)oc2=O)cc1 | – | ? | – | – | –
Cc1cccc(/N=C/c2c(O)cc(C)oc2=O)n1 | – | – | – | – | –
CCOCC(=O)Nc1nc2ccc(OC)cc2s1 | 11µM | 12µM | 5.2µM | 2µM | 1.4µM
CN(C)c1ccc(N=Nc2ccccc2C(=O)OCC(=O)NC2CCCC2)cc1 | · | 2.69µM | – | – | –
CCS(=O)(=O)Nc1cccc(C2=NN(C(=O)c3ccco3)C(c3ccco3)C2)c1 (stereo not drawn) | · | – | – | – | –
Cc1ccccc1C(=O)Nc1ccc(Br)c(C)n1 | – | 24µM | 12µM | ? | ?
COc1ccc(SC[C@H](Cc2ccccc2)N2CC[C@@H](C)CCC2=O)cc1 | · | – | – | – | –
CCOC(=O)c1ccc(-n2c(N)c(C(=O)OC)c3nc4ccccc4nc32)cc1 | · | – | · | · | ·
CCCn1c2ccccc2c2cnn(CC(=O)N(Cc3ccccc3)C(C)C)c(=O)c21 | · | – | · | · | ·
CCC(C)NS(=O)(=O)c1ccc(-c2csnn2)s1 (stereo not drawn) | – | – | – | – | –
CCOc1ccccc1C1C(C(=O)Nc2ccccc2)=C(C)Nc2nc(SCC(=O)c3ccc(C)cc3)nn21 (stereo not drawn) | · | – | · | · | ·
Cc1nc2c3cnn(-c4ccc(C)c(C)c4)c3ncn2n1 | 11µM | 6.7µM | ? | 2µM | 2µM
COC(=O)c1ccccc1NC(=O)c1cc(-c2cccs2)on1 | – | – | – | – | 2.24µM
Cc1cc(C(=O)OCC(=O)Nc2c(F)cccc2F)c(C)n1-c1ccccc1 | – | 10.7µM | – | – | –
Cc1cc(C(=O)Nc2ccccn2)no1 | 11µM | ? | ? | ? | ?
O=C(Nc1ccc(Cl)c(Cl)c1)Nc1ccc(Br)cc1F | – | – | – | – | –
O=Nc1ccc(NOC(=O)c2ccccc2Br)cc1 | – | 0.239µM | – | – | –
COc1cc2nc(Nc3cccc(C)c3)nc(N)c2cc1OC | – | 5.4µM | · | · | ·
COc1cccc(/C=N/Nc2nc3ccccc3[nH]2)c1OC | · | 5.4µM | – | 4µM | 2.5µM
Cc1cccc(OCCN2C(=O)C(=O)c3cc(C)ccc32)c1 | – | 12µM | ? | – | –
SMILES | SMN2 splice enh | FLuc modulator | ELG1 genotoxic | NPC1 prom act | Rab9 prom act
COc1cc(NC(=O)C2CCN(S(=O)(=O)c3c(C)noc3/C=C/c3cccs3)CC2)cc(OC)c1 | – | – | · | · | ·
Cc1ccc(-n2c(=O)[nH]c3cc(C(=O)NCCc4ccccc4)ccc3c2=O)cc1 | – | – | · | · | ·
COc1ccc2c(CNCc3cccs3)c(C(=O)O)n(Cc3ccccc3C)c2c1 | · | – | · | · | ·
COc1ccc(/C=C/c2ccncc2)cc1 | ? | 12µM | ? | 3.55µM | 2.82µM
CCn1c(=O)cc(SCC(=O)NCc2ccccc2OC)c2ccccc21 | – | – | · | · | ·
O=C(COC(=O)CCS(=O)(=O)c1ccc(F)cc1)NC1CCCCC1 | · | – | – | – | –
CCOC(=O)C1=C(CN2CCN(c3ccc(Cl)cc3)CC2)NC(=O)NC1c1ccc(F)cc1 (stereo not drawn) | · | – | · | · | ·
COc1ccc(CNC(=O)C2CCN(C(=O)N3CCOc4ccc(Cl)cc43)CC2)cc1 | · | – | · | · | ·
CCCOc1ccc(Cc2nn3c(=O)/c(=C/c4ccco4)sc3nc2=O)cc1 | – | – | – | – | –
Cc1cccc(NC(=O)N2CCN(Cc3ccccc3)CC2)c1 | – | 17µM | – | – | –
COc1ccc(-c2csc(NC(C)=O)n2)cc1OC | – | –[2.3 µM] | – | – | –

Assay outcomes (PubChem)
